High-throughput results: PubChem, several laboratories
RecA splice inh: inhibitors of M. tuberculosis RecA intein splicing | AID 2221 | hit rate 0.75% among 290,000 | P9WHJ3 | inhibition, % (test concentration not listed) | cell-free RecA intein splicing, fluorescence; in the data active = inhibition above about 30%; inconclusive = no clear call, values can overlap the other calls
Rv3671c protease: inhibits the M. tuberculosis serine protease Rv3671c | hit rate 0.048% among 320,000 | inhibition, % at 5.96 µM | AID 2606; in the data active = inhibition above about 38%;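 note: extracellular domain of Rv3671c used as enzyme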
Target sequence (P9WHR9 whole entry, looked up, the tested form may be a part): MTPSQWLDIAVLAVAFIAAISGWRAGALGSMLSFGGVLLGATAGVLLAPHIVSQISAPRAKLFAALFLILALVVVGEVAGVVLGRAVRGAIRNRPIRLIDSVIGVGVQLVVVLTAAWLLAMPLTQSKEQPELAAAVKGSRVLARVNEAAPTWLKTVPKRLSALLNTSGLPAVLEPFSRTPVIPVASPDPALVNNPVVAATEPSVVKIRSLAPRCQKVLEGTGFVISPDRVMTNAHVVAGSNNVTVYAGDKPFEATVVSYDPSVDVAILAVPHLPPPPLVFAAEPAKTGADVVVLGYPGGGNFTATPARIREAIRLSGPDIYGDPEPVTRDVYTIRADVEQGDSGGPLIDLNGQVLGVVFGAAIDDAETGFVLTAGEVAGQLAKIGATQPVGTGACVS
GDH-TPI counter-1: GDH-TPI coupled enzyme inhibition counter-screen; GDH-TPI coupled enzyme counterscreen, NADH absorbance; inhibition, % at 4.8 µM; hit rate 1.2% among 360,000; in the data active = inhibition above about 30%
FBA Mtb inh: inhibitors of M. tuberculosis fructose-bisphosphate aldolase | P9WQA3 | purified M. tuberculosis FBA, fluorescence read-out | inhibition, % at 1 µM | hit rate 2.3% among 360,000 | AID 588726; in the data active = inhibition above about 27%
UGM FP inh: Mtb UDP-galactopyranose mutase inhibition | P9WIQ1 | purified UGM, fluorescence polarization probe displacement | inhibition, % at 10 µM | hit rate 0.06% among 320,000 | AID 504406; in the data active = inhibition above about 10%, passing the limit was not always enough; inconclusive = no clear call, values can overlap the other calls
Mtb betalactam: beta-lactam sensitization of Mtb H37Rv | hit rate 0.27% among 330,000 | inhibition, % at 25 µM | M. tuberculosis H37Rv growth with meropenem, percent inhibition;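 note: growth measured after seven days incubation then overnight dye step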
Mtb FBA confirm: Mtb FBA inhibition, confirmed; AID 651616; shares compounds with FBA Mtb inh; hit rate 78% among 5,600; purified M. tuberculosis FBA, fluorescence read-out; inhibition, % at 1 µM; in the data active = inhibition above about 27%
GDH-TPI counter-2: GDH-TPI inhibition counter-screen for FBA inhibitors; shares compounds with FBA Mtb inh; GDH-TPI coupled enzyme counterscreen, fluorescence; inhibition, % at 1 µM; hit rate 81% among 5,600; AID 652141; in the data active = inhibition above about 10%
GDH-TPI dose: counter-screen for M. tuberculosis FBA inhibitors: GDH-TPI dose response; IC50, µM; shares compounds with FBA Mtb inh; GDH-TPI coupled enzyme assay, fluorescence, artifact counterscreen; hit rate 79% among 170; AID 652145
Numbers stand for hits; 0 = inactive; ? = inconclusive; - = no result given; + = active, no number. Compounds with a hit are over-represented: about 4% of the library has one in this group of screens. Unless noted, the rule behind the calls is not given here.

SMILES	RecA splice inh	Rv3671c protease	GDH-TPI counter-1	FBA Mtb inh	UGM FP inh	Mtb betalactam	Mtb FBA confirm	GDH-TPI counter-2	others
O=C(COc1ccc2c3c(c(=O)oc2c1)CCC3)NCCCN1CCOCC1	0	0	0	0	0	0	-	-
O=C(COC(=O)CC1CCCCC1)Nc1c(Cl)cccc1Cl	-	0	0	0	0	0	-	-
O=C(c1cc2c(=O)n3ccccc3nc2s1)N1CCN(Cc2ccccc2)CC1	0	0	0	105	0	0	0	0
Cc1cc(-c2ccccc2)[nH]c(=O)c1C#N	0	0	0	69	0	0	67	52
Clc1ccc(/C=C/c2nc3ccccc3[nH]2)c(Cl)c1	0	0	0	63	0	0	60	44
Cc1cc(OCC(=O)N2CCC(C(N)=O)CC2)c2c(C)cc(=O)oc2c1	0	0	0	33	0	0	0	15
Nc1ccc(Cc2ccccn2)cc1	0	0	0	0	0	0	-	-
O=C(Nc1ccnn1C1CCN(Cc2ccccc2F)CC1)C1CCCC1	0	0	0	0	0	0	-	-
CC1(C(=O)Nc2cccc3cccnc23)CCN1C(=O)Cc1ccc(Cl)cc1Cl (stereo unspecified)	-	-	0	0	-	-	-	-
CCc1nc(N2CCN(C(=O)c3ccco3)CC2)c(C#N)c2c1COC(C)(C)C2	0	0	0	40.1	0	0	57.1	39.0
CCCCN1C(=O)C(CC(=O)NCCc2ccccn2)CC(C(=O)N(CC)CC)=C1C (stereo unspecified)	-	-	0	0	-	-	-	-
OCCC1CN(Cc2cc3c(cc2Cl)OCO3)CCN1C1CCCC1 (stereo unspecified)	0	0	0	0	0	0	-	-
COc1ccc2c(c1)c1ncn(CCc3ccccc3)c(=O)c1n2C	0	0	0	105	0	0	106	91
COc1ccccc1-c1cncc(NC(C)=O)n1	-	-	0	0	-	-	-	-
Cn1ccc2c(/C=C/c3ccc(F)cc3)cc3c(c21)C1CCC3C1 (stereo unspecified)	-	-	-	0	-	-	-	-
CCOC(=O)c1cnc2sc3c(n2c1=O)CCCC3	-	0	0	108	0	0	53	45
CC1CCCN(C(=O)c2cc(-c3cccs3)nc3ccccc23)C1 (stereo unspecified)	-	0	0	83	0	0	0	0
COc1ccc(N2C(=O)c3ccccc3NC2c2ccc(NC(C)=O)cc2)c(OC)c1 (stereo unspecified)	0	0	0	42	0	0	91	64
Cc1c(OC(C)C(=O)NCc2ccncc2)ccc2c3c(c(=O)oc12)CCC3 (stereo unspecified)	0	0	0	73	0	0	83	53
Cc1c(O)ccc2c(CN3CCOCC3)cc(=O)oc12	0	0	0	71	0	0	46	38
Cc1ccc(-c2nnc(Cc3ccc(Cl)cc3)o2)cc1	0	0	0	0	0	0	-	-
Oc1ccc(Cl)cc1C=Nc1ccc2c3c(cccc13)CC2	0	0	0	51	-	0	35	19
Cc1[nH]c2ccccc2c1CC#N	0	0	0	0	0	0	-	-
C=CCn1c2ccccc2c(=O)c2cc(C#Cc3ccsc3)ccc21	0	0	-	-	0	0	-	-
O=C(Nc1cc(S(=O)(=O)N2CCCCC2)ccc1Cl)c1ccccc1NS(=O)(=O)c1ccc(F)cc1	0	0	0	33	0	0	0	0
SMILES	RecA splice inh	Rv3671c protease	GDH-TPI counter-1	FBA Mtb inh	UGM FP inh	Mtb betalactam	Mtb FBA confirm	GDH-TPI counter-2	others
Cc1ccc2cc(-c3noc(C4CCCO4)n3)c(=O)[nH]c2c1 (stereo unspecified)	0	0	0	37	0	0	42	45
O=C(c1coc(=O)c(Br)c1)N1CCOCC1	0	-	0	98	-	-	0	0
Fc1cccc(-n2c(-c3ccco3)nc3nc4ccccc4nc32)c1	0	0	0	51.5	0	0	73.5	49.0
COc1ccc(C2SCC(=O)N2c2ccc(F)cc2)cc1 (stereo unspecified)	0	0	0	0	0	0	-	-
Nc1ccc2c(c1)C(=O)N(CCCCCC(=O)O)C2	0	0	0	38.5	0	0	121.0	110.2
Cc1oc2c(Cl)c(Cl)c(O)c(CN(C)C)c2c1C(=O)c1ccc(Cl)cc1	0	-	0	0	0	0	-	-
Cc1cc2nc(-c3ccc(SCC(=O)N4CCOCC4)nc3)[nH]c2cc1C	0	0	31	54	0	0	57	50
CCN(CC)c1ccc(/C=N/N2C(C)CCCC2C)c(O)c1 (stereo unspecified)	0	0	0	0	0	0	-	-
CCN(CC)CCCNC(=O)CCC(=O)Nc1ccc2nc(N3CCC(C)CC3)cc(C)c2c1	0	0	0	65	0	0	0	0	GDH-TPI dose=1.3
Cc1ccc(CN2C(=O)c3ccccc3NC2c2ccccn2)cc1 (stereo unspecified)	0	0	0	31	0	0	63	51
O=C(CNc1ccccc1C(=O)O)c1ccccc1	0	0	0	28	0	0	34	32
CN(C)c1ccc(NC(=O)Nc2ccc3c(c2)c(=O)n(C)n3-c2ccccc2)cc1	-	-	0	0	-	-	-	-
Cc1ccc2c(COC(=O)CC3Sc4ccccc4NC3=O)cc(=O)oc2c1C (stereo unspecified)	0	0	0	0	0	0	-	-
CCCc1cc(=O)oc2c(C)c(OCC(=O)N3CCC(C(=O)O)(c4ccccc4)CC3)ccc12	0	0	0	32	0	0	103	91
O=[N+]([O-])c1ccc(NN=Cc2ccccc2O)nc1	-	-	0	0	-	-	-	-
Cc1cc(C)c2[nH]c(=S)cc(C)c2c1	0	0	0	0	0	?	-	-
COc1ccc(O)c(C(=O)CC(=O)c2ccccc2C)c1	0	0	0	0	0	0	-	-
COc1ccccc1-c1nc(C(N)=O)c2[nH]c(=O)n(-c3cccc(C)c3)c2n1	0	0	0	48	0	0	+	195
N#Cc1nc(-c2ccccc2Cl)oc1N1CCOCC1	0	0	0	33	0	0	113	92
CC[C@H](C)C(N)c1cn(C(CCCN=C(N)N)C(=O)N2CCNCC2)nn1 (stereo partly specified)	-	0	0	0	0	0	-	-
N#Cc1c(N)nc(SCc2ccncc2)c(C#N)c1-c1cccs1	0	0	0	0	0	0	-	-
COc1cc(C(=O)NC(C)c2cc(C)ccc2C)ccc1OCC(=O)N1CCOCC1 (stereo unspecified)	-	0	0	0	0	0	-	-
O=[N+]([O-])c1cccc(C=Nc2cccc3ccccc23)c1O	38.3	0	0	38.9	0	0	178.7	157.0
Cc1cccc(N=Cc2ccccc2O)c1C	-	-	0	0	-	-	-	-
